The panel holds about 83,000 compounds, 20% with a hit somewhere; the sample as a whole holds those more often.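 Treatment: one concentration, 48 hours, 96-well format. Scoring: percent growth, with anything below 10 considered active.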 A number with no mark means an inactive call. Active and inactive are the calls of the source.
Tests used:
Assay in all cases: NCI-60 one-dose screen, 48 h (100 = growth as untreated, 0 = no growth, -100 = all killed)
Settings in all cases: 10 µM unless noted
NCI-H23 lung = test system: NCI-H23 lung
NCI-H226 lung = test system: NCI-H226 lung
NCI-H322M lung = test system: NCI-H322M lung
HOP-62 NSCLC = test system: HOP-62 NSCLC
NCI-H460 lung = test system: NCI-H460 lung
HOP-92 NSCLC = test system: HOP-92 NSCLC
NCI-H522 lung = test system: NCI-H522 lung
A549/ATCC NSCLC = test system: A549/ATCC NSCLC
786-0 renal = test system: 786-0 renal
COLO 205 colon = test system: COLO 205 colon

SMILES: Cc1nn(-c2ccccc2)c2nc(C)n(CC(=O)N/N=C/c3cccc([N+](=O)[O-])c3)c(=O)c12
- growth (NCI-H23 lung): 102%
- growth (NCI-H226 lung): 100%
- growth (NCI-H322M lung): 98.1%
- growth (HOP-62 NSCLC): 96.1%
- growth (NCI-H460 lung): 106%
- growth (HOP-92 NSCLC): 91.9%
- growth (NCI-H522 lung): 92.7%
- growth (A549/ATCC NSCLC): 91.9%
- growth (786-0 renal): 84%
- growth (COLO 205 colon): 120%

SMILES: CCCSc1nnc(-c2c(C)nc3sccn23)o1
- growth (NCI-H23 lung): 90.5%
- growth (NCI-H226 lung): 66.6%
- growth (NCI-H322M lung): 73.9%
- growth (HOP-62 NSCLC): 112%
- growth (NCI-H460 lung): 97.9%
- growth (HOP-92 NSCLC): 73.8%
- growth (NCI-H522 lung): 98.7%
- growth (A549/ATCC NSCLC): 98.2%
- growth (786-0 renal): 92.8%
- growth (COLO 205 colon): 118%

SMILES: CC(=O)C[n+]1cccc2c3ccccc3ccc21
- growth (NCI-H23 lung): 85.4%
- growth (NCI-H226 lung): 97%
- growth (NCI-H322M lung): 89.7%
- growth (HOP-62 NSCLC): 109%
- growth (NCI-H460 lung): 82.4%
- growth (HOP-92 NSCLC): 85.2%
- growth (NCI-H522 lung): 82.7%
- growth (A549/ATCC NSCLC): 56.9%
- growth (786-0 renal): 94.8%
- growth (COLO 205 colon): 70.5%

SMILES: COc1c(B(O)O)cc(F)cc1-c1nc2ccc3[nH]ncc3c2c2c1COCC2
- growth (NCI-H23 lung): 78.3%
- growth (NCI-H226 lung): 50.8%
- growth (NCI-H322M lung): 78.4%
- growth (HOP-62 NSCLC): 49.5%
- growth (NCI-H460 lung): 64.9%
- growth (HOP-92 NSCLC): 18.1%
- growth (NCI-H522 lung): 14.5%
- growth (A549/ATCC NSCLC): 92.5%
- growth (786-0 renal): 46.1%
- growth (COLO 205 colon): 38.1%

SMILES: Fc1ccc(N2CC(Cn3c(C(F)(F)F)cc4c(Cl)ncnc43)C2)c(F)c1
- growth (NCI-H23 lung): -76% (active)
- growth (NCI-H226 lung): 116%
- growth (NCI-H322M lung): 45.7%
- growth (HOP-62 NSCLC): 46.8%
- growth (NCI-H460 lung): -72.9% (active)
- growth (HOP-92 NSCLC): -7.85% (active)
- growth (NCI-H522 lung): 9.73% (active)
- growth (A549/ATCC NSCLC): 108%
- growth (786-0 renal): 79.2%
- growth (COLO 205 colon): 65%

SMILES: COc1ccc(-c2cc(C(=O)N=Nc3c(O)[nH]c4ccc(Cl)cc34)c3ccccc3n2)cc1
- growth (NCI-H23 lung): 14.3%
- growth (NCI-H226 lung): 81.8%
- growth (NCI-H322M lung): 79%
- growth (HOP-62 NSCLC): -20.9% (active)
- growth (NCI-H460 lung): 0.622% (active)
- growth (HOP-92 NSCLC): 117%
- growth (NCI-H522 lung): -16.1% (active)
- growth (A549/ATCC NSCLC): -4.4% (active)
- growth (786-0 renal): 72.4%
- growth (COLO 205 colon): 7.83% (active)

SMILES: Oc1cncc(-c2ccc3ncnc(N4CCc5cc(F)c(Cl)cc54)c3c2)c1
- growth (NCI-H23 lung): 47.8%
- growth (NCI-H226 lung): 42.2%
- growth (NCI-H322M lung): 54.4%
- growth (HOP-62 NSCLC): 49.5%
- growth (NCI-H460 lung): 39.2%
- growth (HOP-92 NSCLC): 40.9%
- growth (NCI-H522 lung): 68.4%
- growth (A549/ATCC NSCLC): 40.4%
- growth (786-0 renal): 35.4%
- growth (COLO 205 colon): 77%

SMILES: COc1ccccc1NC(=O)c1ccc(NC(=O)CCl)s1
- growth (NCI-H23 lung): -66% (active)
- growth (NCI-H226 lung): -34.6% (active)
- growth (NCI-H322M lung): 94.1%
- growth (HOP-62 NSCLC): 41.9%
- growth (NCI-H460 lung): -16% (active)
- growth (HOP-92 NSCLC): -0.226% (active)
- growth (NCI-H522 lung): -77.3% (active)
- growth (A549/ATCC NSCLC): -2.86% (active)
- growth (786-0 renal): -93.4% (active)
- growth (COLO 205 colon): 9.16% (active)

SMILES: O=C(CSc1nnc(-c2ccc(-c3nc4ccccc4[nH]3)cc2)o1)Nc1ccc(Cl)cc1
- growth (NCI-H23 lung): -6.9% (active)
- growth (NCI-H226 lung): 40.3%
- growth (NCI-H322M lung): 61.5%
- growth (HOP-62 NSCLC): 0.484% (active)
- growth (NCI-H460 lung): -65.4% (active)
- growth (HOP-92 NSCLC): -5.87% (active)
- growth (NCI-H522 lung): 0.5% (active)
- growth (A549/ATCC NSCLC): 1.88% (active)
- growth (786-0 renal): -37.8% (active)
- growth (COLO 205 colon): 61.7%

SMILES: Nc1cc2ccccc2c(=O)n1NC(=O)c1ccccc1
- growth (NCI-H23 lung): 87.4%
- growth (NCI-H226 lung): 80.8%
- growth (NCI-H322M lung): 104%
- growth (HOP-62 NSCLC): 103%
- growth (NCI-H460 lung): 105%
- growth (HOP-92 NSCLC): 111%
- growth (NCI-H522 lung): 89.3%
- growth (A549/ATCC NSCLC): 103%
- growth (786-0 renal): 105%
- growth (COLO 205 colon): 111%

SMILES: COc1ccc2[nH]cc(-c3cc4nc(-c5cn(C)c6ncccc56)cc(N)n4n3)c2c1
- growth (NCI-H23 lung): 13.9%
- growth (NCI-H226 lung): 92.6%
- growth (NCI-H322M lung): 37.1%
- growth (HOP-62 NSCLC): 19.8%
- growth (NCI-H460 lung): -58.3% (active)
- growth (HOP-92 NSCLC): -45.7% (active)
- growth (NCI-H522 lung): -58.7% (active)
- growth (A549/ATCC NSCLC): -25.9% (active)
- growth (786-0 renal): -90.3% (active)
- growth (COLO 205 colon): -49.9% (active)

SMILES: N#C/C(=C/c1ccc([N+](=O)[O-])cc1)c1nnc(NC(=O)c2ccc(-n3c(=O)[nH]c4ccccc4c3=O)cc2)s1
- growth (NCI-H23 lung): 91.9%
- growth (NCI-H226 lung): 87.8%
- growth (NCI-H322M lung): 97.5%
- growth (HOP-62 NSCLC): 85.6%
- growth (NCI-H460 lung): 79.2%
- growth (HOP-92 NSCLC): 101%
- growth (NCI-H522 lung): 108%
- growth (A549/ATCC NSCLC): 102%
- growth (786-0 renal): 104%
- growth (COLO 205 colon): 122%

From PubChem BioAssay (NCI)
